Laboratory results taken from PubChem BioAssay (NCATS).
Values joined by “and” are separate entries in the source; they are usually repeats but may differ in a detail not shown here. Equal values may be shown once. Results filed as inconclusive are left out. The source holds several records for some structures; these can differ, active in one and inactive in another. Active and inactive are the calls of the source. The call rests on the fitted dose curve; in most records, active means well fitted inhibition curve with a large enough effect; inconclusive means small, poorly fitted or top-dose-only effect; inactive means flat fitted curve, though single readings scatter.

Legend:
[1] = tested on: HEK293; experiment: Cytotoxic Profiling of Annotated Libraries Using Quantitative High-Throughput Screening (AID 1296008); details: Five cell lines viability, CellTiter-Glo ATP luminescence, 48-72 h; max response: active compounds read low
Outline: (§1)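 Cytotoxicity was measured as CellTiter-Glo ATP luminescence, read after 10 min at room temperature. Compound treatment of the cells lasted 48 or 72 hr at 37 degrees Celsius in a qHTS format.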

[2] = tested on: HaCat; experiment: as above; details: Five cell lines viability, CellTiter-Glo ATP luminescence, 48-72 h; max response: active compounds read low
Outline: as §1

[3] = tested on: NIH3T3; experiment: as above; details: Five cell lines viability, CellTiter-Glo ATP luminescence, 48-72 h; max response: active compounds read low
Outline: as §1

[4] = tested on: MCC-13; experiment: qHTS assay to identify novel small-molecules to repurpose for Merkel cell carcinoma treatment (AID 1296009); details: MCC and control cell lines, CellTiter-Glo viability, 72 h; series mostly up to 46 µM
Outline: (§2)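 Cell viability measured by CellTiter-Glo following 72 hr compound treatment at 37 degree celsius, with NPC and MIPE libraries tested in 8- and 11-point concentration series.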

[5] = tested on: MCC-26; experiment: as above; details: MCC and control cell lines, CellTiter-Glo viability, 72 h; series mostly up to 46 µM
Outline: as §2

[6] = tested on: MKL-1; experiment: as above; details: MCC and control cell lines, CellTiter-Glo viability, 72 h; series mostly up to 46 µM
Outline: as §2

[7] = tested on: KB-3-1; experiment: Cytotoxic Profiling of Annotated Libraries Using Quantitative High-Throughput Screening (AID 1296008); details: Five cell lines viability, CellTiter-Glo ATP luminescence, 48-72 h; max response: active compounds read low
Outline: as §1

[8] = tested on: HACAT; experiment: qHTS assay to identify novel small-molecules to repurpose for Merkel cell carcinoma treatment (AID 1296009); details: MCC and control cell lines, CellTiter-Glo viability, 72 h; series mostly up to 44.8 µM
Outline: as §2
Further: nearly all actives have a fitted effect of over 60% in size.
On the % scale 0 is the no-effect control and ±100 the full control effect; potency means the concentration at half of the fitted maximal effect.

CC(C)c1noc(N2CCC(COc3ccc(-c4ccc(S(C)(=O)=O)cc4)nc3)CC2)n1
active: Potency [1] 7.43 µM and 8.2 µM
inactive: max response [2] -15.4% and 4.61% | max response [3] -1.13% and 3.22% | Potency [4] | Potency [5] | Potency [6]

CCCCN1CCC(CNC(=O)c2c3n(c4ccccc24)CCCO3)CC1
inactive: Potency [4]

COCCn1c2c([n+](Cc3cnccn3)c1C)C(=O)c1ccccc1C2=O
active: Potency [1] 0.0166 µM | Potency [2] 0.0743 µM | Potency [7] 0.0148 µM | Potency [3] 16.6 µM | Potency [4] 0.59 µM | Potency [5] 0.296 µM | Potency [6] 0.0023 µM

Nc1ncnc2c1c(-c1cccc(OCc3ccccc3)c1)cn2C1CC(CN2CCCC2)C1 (centres undefined)
inactive: max response [2] -11.4% | outcome [2] | Potency [8] | Potency [4]
active: Potency [1] 13.2 µM and 5.17 µM | Potency [7] 18.7 µM | Potency [3] 14.8 µM and 16.4 µM

C[C@@H](Oc1cc(-n2cnc3ccc(CN4CCN(C)CC4)cc32)sc1C(N)=O)c1ccccc1C(F)(F)F
active: Potency [1] 0.0332 µM | Potency [7] 0.0118 µM | Potency [3] 0.662 µM | Potency [6] 0.0296 µM

O=c1[nH]nc(Sc2ncc([N+](=O)[O-])s2)n1-c1ccc2c(c1)OCCO2
active: Potency [2] 18.7 µM | Potency [3] 8.33 µM | Potency [4] 11.8 µM | Potency [5] 10.5 µM | Potency [6] 3.72 µM

COc1ccc(OC)c(-c2nnc3ccc(-c4ccc(OC)c(O[C@@H]5CCOC5)c4)nn23)c1
active: Potency [1] 8.33 µM | Potency [2] 1.46 µM | Potency [7] 6.51 µM | Potency [3] 33.2 µM

COc1cc2ncnc(Nc3ccc(F)c(Cl)c3)c2cc1NC(=O)C=CCN1CCCCC1
inactive: max response [2] -96.7% | outcome [7] | max response [3] -20.4% | Potency [4]

C=CC(=O)Nc1cc2c(Nc3ccc(F)c(Cl)c3)ncnc2cc1OCCCN1CCOCC1
active: Potency [1] 7.5 µM | Potency [2] 0.0094 µM | Potency [3] 4.73 µM
inactive: outcome [7] | Potency [4] | Potency [5]

COc1cc2ncn(-c3cc(OCc4ccccc4C(F)(F)F)c(C(N)=O)s3)c2cc1OC
active: Potency [1] 0.469 µM | Potency [7] 0.418 µM
inactive: max response [3] -29.2% | Potency [5]

Cn1cncc1[C@@](N)(c1ccc(Cl)cc1)c1ccc2c(c1)c(-c1cccc(Cl)c1)cc(=O)n2C
active: Potency [1] 0.148 µM | Potency [7] 14.8 µM | Potency [6] 4.69 µM
inactive: Potency [5]

CN(c1ncccc1CNc1nc(Nc2ccc3c(c2)CC(=O)N3)ncc1C(F)(F)F)S(C)(=O)=O
active: Potency [1] 3.72 µM | Potency [2] 16.6 µM | Potency [7] 7.43 µM | Potency [6] 9.35 µM

Nc1ccc(S(=O)(=O)Nc2ncccn2)cc1
inactive: Potency [8] | Potency [4] | Potency [5] | Potency [6]

Cc1coc2c1C(=O)C(=O)c1c-2ccc2c1CCCC2(C)C
inactive: max response [2] -3.22% | outcome [2] | max response [7] -4.98% | max response [3] -27% | outcome [3] | Potency [8] | Potency [4] | Potency [6]
active: Potency [1] 9.2 µM | Potency [7] 16.4 µM

Cc1cnc(-c2cnc(NCCNc3ccc(C#N)cn3)nc2-c2ccc(Cl)cc2Cl)[nH]1
inactive: max response [1] -23.2% and -27.2% | outcome [2] | max response [7] -14.7% and -1.89% | outcome [3] | Potency [8] | Potency [5] | Potency [6]

COC(=O)C1=C(C)NC(C)=C(C(=O)OCCN2CCN(C(c3ccccc3)c3ccccc3)CC2)C1c1cccc([N+](=O)[O-])c1 (centres undefined)
inactive: max response [7] -4.82% | Potency [5]
active: Potency [1] 11.9 µM

CCCCOc1c(C(=O)c2c(F)cc(C)cc2F)cnc2n[nH]cc12
inactive: outcome [7] | Potency [4] | Potency [5] | Potency [6]
active: Potency [1] 14.8 µM and 2.59 µM | Potency [3] 16.6 µM

Cc1cc(CN2CCN(c3c(Br)cnc4nc(-c5ccc(N6CCN(C)CC6)cc5)[nH]c34)CC2)no1
active: Potency [1] 23.5 µM and 9.2 µM | Potency [2] 2.35 µM | Potency [7] 18.7 µM and 16.4 µM | Potency [3] 13.2 µM and 1.46 µM | Potency [6] 3.32 µM

O=C(CCCCCCNC(=O)c1cnc(N(c2ccccc2)c2ccccc2)nc1)NO
active: Potency [2] 16.6 µM | Potency [7] 11.8 µM and 8.2 µM | Potency [6] 9.35 µM
